HIV TAR-Tat: HIV-1 TAR-Tat binding disruption; z-score (test concentration not listed); HIV-1 TAR RNA, Tat peptide displacement FRET; active compounds read high; 100,000 compounds, 0.6% hits; active = z-score of 3 or more in at least 2 runs
CDC25B-CDK2 inh: human CDC25B-CDK2/CyclinA binding inhibition. P30305+P24941. HTRF CDC25B-CDK2/CyclinA binding, anti-His/anti-Flag; active compounds read high. z-score (no concentration beside the values). 94,000 compounds, 0.72% hits. AID 1259370; in the data active = z-score above about 3.2
Each line names hits and unclear results; the compound was inactive in the other large screens. This is a sample that favours compounds with a hit; in the whole collection about 0.93% have one here.

O=C(Cc1ccccc1)Nc1nc(-c2ccc(Br)cc2)ns1	none
CCN1c2ccccc2-c2nc(SCC(=O)Nc3ccccc3)ncc2S1(=O)=O	none (no result: CDC25B-CDK2 inh)
CCC1CN(C(=O)N2CCC(C(=O)NC)CC2)c2ccccc2O1 (stereo not drawn)	none (no result: CDC25B-CDK2 inh)
CCOc1ccc(C2CC(=O)N3CN(c4ccc(CCO)cc4)CSC3=C2C#N)cc1 (stereo not drawn)	CDC25B-CDK2 inh 7.2
CC(C)=CC[C@@H](O)C1=CC(=O)c2c(O)ccc(O)c2C1=O	HIV TAR-Tat 34 (no result: CDC25B-CDK2 inh)
O=c1c2cccnc2nc(SCc2cccc(F)c2)n1-c1ccccc1	none
CN1CCc2nc3sc(C(=O)c4ccc(Cl)cc4)c(N)c3cc2C1	CDC25B-CDK2 inh 19
COc1ccc(N2CSC3=C(C#N)C(c4cccc(OC)c4OC)CC(=O)N3C2)c(OC)c1 (stereo not drawn)	CDC25B-CDK2 inh 5.7
COc1cc(C2NC(=O)c3c(sc4c3CCN(C)C4)N2)ccc1O (stereo not drawn)	none
O=c1c(O[C@@H]2O[C@H](CO)[C@H](O)[C@H](O)[C@H]2O)c(-c2ccc(O)c(O)c2)oc2cc(O)cc(O)c12	HIV TAR-Tat 27 (no result: CDC25B-CDK2 inh)
O=c1cc(CSc2nc3ccccc3s2)[nH]c2nc3ccccc3n12	none
Cc1c(N)ccc2[nH]c(-c3ccc(N)cc3)nc12	none
COCCNC(=O)Cn1c2ccccc2c2nc(=O)cc(C)n21	none
COc1ccc2cc3cc(C(=O)N4CCC5(CC4)OCCO5)sc3nc2c1	none (no result: HIV TAR-Tat)
O=C(c1cc(-c2ccco2)[nH]n1)N1CCN(Cc2ccc3c(c2)OCO3)CC1	none (no result: CDC25B-CDK2 inh)
C[C@@H]1O[C@@H](O[C@H]2[C@H](Oc3cc(O)c4c(c3)O[C@H](c3ccc(O)cc3)CC4=O)O[C@H](CO)[C@@H](O)[C@@H]2O)[C@H](O)[C@H](O)[C@H]1O	none (no result: CDC25B-CDK2 inh)
COc1ccc2c(c1)c(=O)oc1cc3oc4c(c3cc12)CCCC4	HIV TAR-Tat 3.7
O=C(/C=C/c1ccc(O)c(O)c1)c1ccc(O[C@@H]2O[C@H](CO)[C@@H](O)[C@H](O)[C@H]2O)c(O)c1O	HIV TAR-Tat 31 (no result: CDC25B-CDK2 inh)
CC1(C(=O)O)NCCc2c1[nH]c1ccccc21 (stereo not drawn)	CDC25B-CDK2 inh 10
CC(C)CNc1cc(N2CCN(C(=O)c3ccco3)CC2)c2noc3c2c1C(=O)c1ccccc1-3	none
N#CC1=C2SCN(c3ccc(Cl)cc3)CN2C(=O)CC1c1cccs1 (stereo not drawn)	CDC25B-CDK2 inh 6.26
N#CC1=C2SCC(O)(c3ccccc3)N2C(=O)CC1c1cccs1 (stereo not drawn)	none (no result: HIV TAR-Tat)
CC1=C(C(=O)NC2CCCCC2)C2(CCN(S(C)(=O)=O)CC2)OC1=O	none (no result: CDC25B-CDK2 inh)
O=C1c2cccnc2C(=O)N1Cc1ccc(F)cc1S(=O)(=O)Nc1cccc(-c2ccno2)c1	none (no result: CDC25B-CDK2 inh)
Cc1nn(C(=O)C(C)(C)C)c(C)c1S(=O)(=O)N1CCc2ccccc2C1	none (no result: CDC25B-CDK2 inh)
Cn1c(C(=O)NCc2ccccn2)cc2c(=O)n3ccccc3nc21	none (no result: HIV TAR-Tat)
COc1ccc(OC)c(C2CC(=O)N3CN(C4CCCCC4)CSC3=C2C#N)c1 (stereo not drawn)	CDC25B-CDK2 inh 5.3
CCN(Cc1ccccc1)C(=O)CSc1nncn2c1cc1occc12	HIV TAR-Tat 6.7 (no result: CDC25B-CDK2 inh)
O=C(c1cccs1)N1CCN(CCOc2ccccc2)CC1	none (no result: HIV TAR-Tat)
Cn1c(SCC(=O)Nc2sc3c(c2C#N)CCCC3)nnc1-c1cc2ccccc2o1	none (no result: CDC25B-CDK2 inh)
CC(=O)Oc1ccc(Br)cc1C1OC(c2ccc(C)o2)=NN1C(C)=O (stereo not drawn)	none (no result: CDC25B-CDK2 inh)
COc1cccc2c(=O)c(NC(=O)N3CCC(C(N)=O)CC3)c[nH]c12	none
O=C(CSc1nnc(-c2ccco2)c(-c2ccco2)n1)Nc1cnc2ccccc2c1	HIV TAR-Tat 26
CC1CC(C)CN(c2cc(NCCO)c3c4c(onc24)-c2ccccc2C3=O)C1 (stereo not drawn)	none
CC1CN(c2oc(/C=C/c3ccc(F)cc3)nc2C#N)CC(C)O1 (stereo not drawn)	none
Cc1cc(NC(=O)c2cc3c(=O)n4cccc(C)c4nc3n2C)ccc1Br	none (no result: CDC25B-CDK2 inh)
O=C(NC1CCSC1=O)c1cccc(C(=O)NC2CCSC2=O)c1 (stereo not drawn)	HIV TAR-Tat 26
CC1CCCCN1c1nnc(NC(=O)Nc2ccc(Br)cc2F)s1 (stereo not drawn)	none
O=C(c1ccco1)N1CCN(c2cc(=O)n3nc(-c4ccccc4)sc3n2)CC1	none (no result: CDC25B-CDK2 inh)
CCc1nc2nc(CSc3nc4ccc(NC(=O)C(C)(C)C)cc4s3)cc(=O)n2[nH]1	none (no result: CDC25B-CDK2 inh)
O=C(O)CSc1ccc(F)cc1	none (no result: CDC25B-CDK2 inh)
c1cnc2sc(N3CCC4(CC3)OCCO4)nc2c1	none (no result: HIV TAR-Tat)
c1cc(CNc2ccc3c(c2)OCO3)ccn1	none
Cc1cc(C)cc(N2C(=O)c3cc4occc4n3CC2(C)C(=O)NC2CCC(C)CC2)c1 (stereo not drawn)	HIV TAR-Tat 12 (no result: CDC25B-CDK2 inh)
Cc1cc(F)ccc1S(=O)(=O)N1CCc2cc3cccc(C)c3nc21	none
Cc1nn(CC(=O)NCCN2CCOCC2)c(=O)c2cc3occc3n12	none
COc1ccc(O)c(C2Nc3ccccc3-n3c(-c4ccccc4)c4c(=O)n(C)c(=O)n(C)c4c32)c1 (stereo not drawn)	none
Cc1ccc2[nH]c3c(=O)n(CCN4CCCCC4C)cnc3c2c1 (stereo not drawn)	none
Cc1nc2ccccc2n1CCc1nc2c3ccccc3nc(NCc3ccccn3)n2n1	none
CCCn1c(NCc2ccco2)nc2ccccc21	none
Cn1c(C(=O)Nc2ccc(Oc3ccccc3)cc2)cc2c(=O)n3ccccc3nc21	none (no result: CDC25B-CDK2 inh)
O=c1c(O)c(-c2ccccc2)oc2cc(O)cc(O)c12	none (no result: CDC25B-CDK2 inh)
COc1ccc(-c2c3c(=O)n(C)c(=O)n(C)c3c3n2-c2ccccc2NC3c2cc(O)ccc2O)cc1 (stereo not drawn)	HIV TAR-Tat 21.5
Cc1ccc(-n2cc3c(=O)[nH]cnc3n2)cc1	none
COc1ccc(OC)c(NC(=O)NC(C)c2c(-n3cccc3)sc3c2CCCC3)c1 (stereo not drawn)	none
CCN(Cc1cc(=O)n2c(C)csc2n1)c1ccccc1	HIV TAR-Tat 5.1 (no result: CDC25B-CDK2 inh)
Cc1cc(=O)nc2c3ccccc3n(CC(=O)NCCCN(C)C3CCCCC3)n12	none
Cc1nn(-c2cccc(F)c2)c2[nH]c(=O)cc(C(F)(F)F)c12	none (no result: CDC25B-CDK2 inh)
O=C(O)c1ccccc1-c1c2ccc3cc(O)ccc3c2oc2c1ccc1cc(=O)ccc12	HIV TAR-Tat 25
O=C1Cc2cc(S(=O)(=O)NCc3ccccc3)ccc2N1	none (no result: CDC25B-CDK2 inh)
O=C(O)c1cc(-c2ccco2)nc2ccc(Br)cc12	HIV TAR-Tat 6.4 (no result: CDC25B-CDK2 inh)
CC(C)(C)c1ccc(C2c3c(oc4ccc(Cl)cc4c3=O)C(=O)N2CCCN2CCOCC2)cc1 (stereo not drawn)	none
O=c1nc(/C=C/c2ccc(O)c(O)c2)oc2ccccc12	HIV TAR-Tat 18
CCc1cc2c(Nc3ccc(OC)cc3)ncnc2s1	none (no result: CDC25B-CDK2 inh)
Oc1ccccc1-c1nc(-c2cccs2)c(-c2cccs2)[nH]1	CDC25B-CDK2 inh 18
COc1cc(NC(=O)C(C)CS(=O)(=O)c2ccc3c(c2)NC(=O)C(C)S3)cc(OC)c1 (stereo not drawn)	HIV TAR-Tat 15 (no result: CDC25B-CDK2 inh)
CSc1ccc(NC(=O)N2CCN(c3ccc(C(F)(F)F)cn3)CC2)cc1	none
CCOc1c(C(=O)OC)sc2ccc(N)cc12	CDC25B-CDK2 inh 7.7
Cc1ccc(-c2noc(CN(C(=O)c3ccc(C)c(Cl)c3)C(C)C)n2)cc1	none
Oc1cc(O)c2c(c1)O[C@H](c1cc(O)c(O)c(O)c1)[C@H](O)C2	HIV TAR-Tat 30 (no result: CDC25B-CDK2 inh)
CC1=NN(c2nc(-c3ccc(Cl)cc3)cs2)C(=O)/C1=C\c1ccc2c(c1)OCO2	CDC25B-CDK2 inh 6.9 (no result: HIV TAR-Tat)
Cc1noc2ncn(Cc3c(F)cccc3Cl)c(=O)c12	none (no result: CDC25B-CDK2 inh)
CCCC(=O)NCC(c1ccco1)N1CCOCC1 (stereo not drawn)	none
CC(C)Cn1cc(NC(=O)N2CCN(C(=O)c3ccco3)CC2)c2ccccc2c1=O	none (no result: CDC25B-CDK2 inh)
O=C1Nc2c(C(=O)O)cccc2C1=O	HIV TAR-Tat 21
CNc1nc2cccnc2s1	CDC25B-CDK2 inh 8.24 (no result: HIV TAR-Tat)
